Experimental findings from PubChem BioAssay (NCI) are described below.

This is part of a sample that, as a whole, favours compounds with a hit. Of some 79,000 tested, about 15% had one in any assay. A number with no mark means an inactive call. Activity calls are given as the source filed them. Rule as the data show it: active = growth inhibition above about 70%; inactive = the rest.

The nature of assay [1]: NCI Yeast Anticancer Drug Screen. Data for the rad50 strain (AID 155).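 Also: 0% = growth of vehicle-only cultures of the same strain.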 Conditions: S. cerevisiae rad50 strain growth inhibition; at 50.0 µM; stronger effect = higher value. An outline of the steps: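 DNA repair mutant yeast, compound exposure, growth read-out; inhibition is taken relative to vehicle.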
The nature of assay [2]: NCI Yeast Anticancer Drug Screen. Data for the mec2-1 strain (AID 157). Conditions: S. cerevisiae mec2-1 strain, at 50.0 µM, stronger effect = higher value. An outline of the steps:
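Vehicle-treated cultures served as reference for growth inhibition of compound-exposed mec2-1 yeast.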

Assay [3] is described as follows: NCI Yeast Anticancer Drug Screen. Data for the sgs1 mgt1 strain (AID 161).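 Also: 0% = growth of cultures given vehicle only.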 Conditions: S. cerevisiae sgs1 mgt1 strain, at 50.0 µM, stronger effect = higher value. An outline of the steps:
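Mutant yeast exposed to compound; growth scored against vehicle-only wells.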

Assay [4] in a line: NCI Yeast Anticancer Drug Screen. Data for the cln2 rad14 strain (AID 165).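 Also: 0% = growth equal to vehicle treated cultures.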 Conditions: S. cerevisiae cln2 rad14 strain, at 50.0 µM, stronger effect = higher value. The method in brief:
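Each compound was tested on cln2 rad14 yeast. Inhibition of growth was calculated against vehicle-exposed controls.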

Assay [5] in a line: NCI Yeast Anticancer Drug Screen. Data for the bub3 strain (AID 167). Conditions: S. cerevisiae bub3 mutant strain, at 50.0 µM, stronger effect = higher value. An outline of the steps:
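In this screen, a yeast mutant lacking normal mitotic checkpoint function is challenged with compound. Relative growth versus vehicle gives the inhibition value.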

A short description of assay [6]: NCI Yeast Anticancer Drug Screen. Data for the mlh1 rad18 strain (AID 175). Conditions: S. cerevisiae mlh1 rad18 strain growth inhibition; at 50.0 µM; stronger effect = higher value. The method in brief: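 Vehicle-treated cultures served as the reference for growth inhibition in a yeast strain carrying DNA damage repair alterations exposed to each compound.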

With `CC1CCN(C(=O)Nc2ccccc2)CC1`, the growth inhibition in assay [1] is -7.1%; in assay [2], -17.2%; in assay [3], 4.9%; in assay [4], -51.3%; in assay [5] it was -6.05%; in assay [6], -10.7%.

As to `COc1ccc(C(=O)CC(=O)CCC(=O)Nc2ccc(Cl)cc2Cl)cc1`, the growth inhibition in assay [1] is 26.4%; in assay [2], 19.1%; in assay [3], 20.9%; in assay [4], 19.8%; in assay [5], 8.2%; in assay [6] it was 7.75%.

Regarding `COc1cc(/C=N/NC(=O)Cc2cccc3ccccc23)ccc1O`, the growth inhibition is 21.1% in assay [1]; 9.5% in assay [2]; 3.05% in assay [3]; -5.3% in assay [4]; 39.4% in assay [5]; 8.8% in assay [6].

In the case of `c1ccc2cc(SSc3ccc4ccccc4c3)ccc2c1`, the growth inhibition in assay [1] was -30.1%; in assay [2], -23.8%; in assay [3] it was -15.9%; in assay [4], 0.1%; in assay [5], -17.2%; in assay [6], -4.85%.

In the case of `CCN(CC)CCCC(C)Nc1ccnc2ccc3nn(C)nc3c12` (stereo not given), the growth inhibition in assay [1] is -11.6%; in assay [2], -4.6%; in assay [3], -15.2%; in assay [4], 2.25%; in assay [5], -14%; in assay [6] it was -14.3%.

Turning to `CC(=O)CC(=O)Nc1ccc(-c2ccccc2)cc1`, the growth inhibition in assay [1] is 19.7%; in assay [2], 3.95%; in assay [3], 18.1%; in assay [4] it was -16.2%; in assay [5] it was -6.9%; in assay [6] it was -0.35%.

With `O=c1oc2ccc([N+](=O)[O-])cc2cc1-c1csc(-c2ccccc2)n1`, the growth inhibition in assay [1] is 3%; in assay [2], -9.35%; in assay [3] it was -7.05%; in assay [4], 7.45%; in assay [5] it was -26.3%; in assay [6], -48.8%.

For `O=CC(O)C(O)C(O)C(O)C(=O)O.O=CC(O)C(O)C(O)C(O)C(=O)O.[NH-]C1CCCCC1[NH-].[Pt+2]` (stereo not given), the growth inhibition in assay [1] is -7.65%; in assay [2], -9.8%; in assay [3] it was 8.2%; in assay [4], 4.25%; in assay [5] it was 6.35%; in assay [6], -41%.

For `N#CC(c1ccccc1)N(CCc1ccccc1)C(=O)c1ccccc1` (stereo not given), the growth inhibition was -3.7% in assay [1]; 1.7% in assay [2]; -23.4% in assay [3]; -18.7% in assay [4]; -27.8% in assay [5]; -48.2% in assay [6].

With `CCCCCCCCCCCCCCCCn1cnc2c(Cl)ncnc21`, the growth inhibition in assay [1] is 23.2%; in assay [2] it was 3.9%; in assay [3], -19.5%; in assay [4], 12.8%; in assay [5], -2.6%; in assay [6], 2.55%.

As to `N#CC(OC(=O)c1cccc(C(=O)OC(C#N)(C(F)(F)F)C(F)(F)F)c1Sc1ccccc1)(C(F)(F)F)C(F)(F)F`, the growth inhibition was 27% in assay [1]; 13.8% in assay [2]; -10.1% in assay [3]; -7.8% in assay [4]; 7.55% in assay [5]; -1.3% in assay [6].

For the molecule `CCOC(=O)c1c(Br)c2c3ccccc3c3ccccc3n2c1C`, the growth inhibition is 1.7% in assay [1]; -4.9% in assay [2]; -3.75% in assay [3]; -11.8% in assay [4]; 1.8% in assay [5]; 7.25% in assay [6].

Consider `CCOC(=O)/C=C(\CC(=O)OCC)Nc1ccc(OC)cc1`, for which the growth inhibition is 6.8% in assay [1]; -21.1% in assay [2]; 4.1% in assay [3]; -13.2% in assay [4]; -2.3% in assay [5]; -15.9% in assay [6].

Take `Cc1cc([O-])c([I+]c2ccccc2)c(=O)[nH]1`: the growth inhibition in assay [1] was 93.3% (active); in assay [2] it was 66.8%; in assay [3], 97.8% (active); in assay [4], 95.6% (active); in assay [5] it was 95.5% (active); in assay [6], 90.2% (active).

As for `O=C(O)C1(C(=O)O)Cc2ccccc2C1`, the growth inhibition in assay [1] was -15.6%; in assay [2], -12.6%; in assay [3], -9.15%; in assay [4], -9.35%; in assay [5], 9.85%; in assay [6] it was 14.8%.

Consider `CCOC(=O)C1C(C)NC(C)C(C(=O)OCC)C1c1ccccc1Cl` (stereo not given), for which the growth inhibition was 11.1% in assay [1]; 6.25% in assay [2]; 6.35% in assay [3]; 4.25% in assay [4]; 2.9% in assay [5]; 9.8% in assay [6].

Regarding `C=CC1(C)CCC2C(=CCC3C2(C)CC(O)C(O)C3(C)COC2OC(C(=O)O)C(O)C(O)C2O)C1` (stereo not given) (tested in a mixture with another compound), the growth inhibition is 16.1% in assay [1]; -3.55% in assay [2]; -6.9% in assay [3]; 18.3% in assay [4]; 4.95% in assay [5]; -67.3% in assay [6].

With `CNC1C(CO)OC(n2cnc3c(N)ncnc32)C1O` (stereo not given), the growth inhibition in assay [1] is 1.85%; in assay [2], -9.55%; in assay [3], 3.75%; in assay [4], -60.8%; in assay [5] it was 2.75%; in assay [6], -13.2%.

In the case of `O=C1C2C3C=C4c5ccccc5N(c5ccccc5)C4(C2C(=O)N1c1ccc([N+](=O)[O-])cc1)[C@H]1C(=O)N(c2ccc([N+](=O)[O-])cc2)C(=O)[C@@H]31` (stereo not given in full), the growth inhibition in assay [1] was 14.7%; in assay [2], 22.1%; in assay [3] it was 21.9%; in assay [4], 13.2%; in assay [5], 28%; in assay [6], 19.1%.

Turning to `Nc1nc(=S)c2ncn(C3OC(COC(=O)c4ccc([N+](=O)[O-])cc4)C(OC(=O)c4ccc([N+](=O)[O-])cc4)C3OC(=O)c3ccc([N+](=O)[O-])cc3)c2[nH]1` (stereo not given), the growth inhibition in assay [1] was 3.35%; in assay [2], 3.35%; in assay [3] it was -2.65%; in assay [4] it was -1.7%; in assay [5], -5.65%; in assay [6], 14.3%.
